Screening data as filed in PubChem BioAssay.
This is a sample that favours compounds with a hit; in the whole collection about 10% have one here.
3T3 cytotox: cytotoxic compounds in NIH 3T3 cells | NIH 3T3 viability, CellTiter-Glo ATP luminescence, 48-72 h | 94,000 tested, 4.3% active | AID 1345082 | Potency, µM (titrated, usually from 96.7 µM), hits mostly inhibitors; also: nearly all actives have a fitted effect of over 55% in size
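Viability of NIH 3T3 cells after 48 or 72 hr compound treatment at 37 °C was assessed by CellTiter-Glo, with luminescence imaged following a 10 min room-temperature step.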
FLuc inh: blocks purified firefly luciferase enzyme activity; P08659; purified P. pyralis luciferase, luminescence, biochemical; Potency, µM (series often up to 115 µM), actives largely listed as inhibitors; 76,000 tested, 2.5% active; also: nearly all actives have a fitted effect of over 65% in size
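Purified P. pyralis luciferase (10nM final) in 50mM Tris acetate pH 7.5, 10mM Mg acetate, 0.01% Tween-20, 0.05% BSA with 10uM D-luciferin and 10uM ATP. Compounds titrated qHTS. Luminescence imaged on CCD.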
HEK cytotox: cytotoxic compounds in HEK 293 cells. Potency, µM (series often up to 115 µM), most hits filed as inhibitors. 94,000 tested, 6.6% active. HEK 293 viability, ATP luminescence (CellTiter-Glo), 48-72 h; also: nearly all actives have a fitted effect of over 60% in size
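Read-out: CellTiter-Glo ATP luminescence. Cells: HEK 293, 250 cells/well. Exposure: 48 or 72 hr, 37 degree Celsius.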
NPR1 antag: antagonists of human natriuretic peptide receptor Npr1 | P16066 | HEK293 hNpr1 GloSensor cGMP, ANP-stimulated luminescence | AID 1347048 | Potency, µM (doses to about 46.3 µM), actives largely listed as inhibitors | 76,000 tested, 1.6% active; calls by dose curve; also: nearly all actives have a fitted effect of over 60% in size
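Compound pre-incubated 30 min at room temperature on GloSensor-loaded HEK293 cells stably carrying hNpr1 and the pGS-40F cGMP biosensor. Stimulation uses hNppA at 0.1 nM final; luminescence is taken at baseline and 20 min post-agonist.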
GPT2 inh: GPT2 alanine aminotransferase inhibition | Potency, µM (highest dose often 57.7 µM), hits mostly inhibitors | AID 1671188 | Recombinant GPT2, coupled pyruvate oxidase/HRP Amplex Red fluorescence | 100,000 tested, 0.25% active; also: nearly all actives have a fitted effect of over 60% in size
Target sequence (Q8TD30 whole entry, looked up): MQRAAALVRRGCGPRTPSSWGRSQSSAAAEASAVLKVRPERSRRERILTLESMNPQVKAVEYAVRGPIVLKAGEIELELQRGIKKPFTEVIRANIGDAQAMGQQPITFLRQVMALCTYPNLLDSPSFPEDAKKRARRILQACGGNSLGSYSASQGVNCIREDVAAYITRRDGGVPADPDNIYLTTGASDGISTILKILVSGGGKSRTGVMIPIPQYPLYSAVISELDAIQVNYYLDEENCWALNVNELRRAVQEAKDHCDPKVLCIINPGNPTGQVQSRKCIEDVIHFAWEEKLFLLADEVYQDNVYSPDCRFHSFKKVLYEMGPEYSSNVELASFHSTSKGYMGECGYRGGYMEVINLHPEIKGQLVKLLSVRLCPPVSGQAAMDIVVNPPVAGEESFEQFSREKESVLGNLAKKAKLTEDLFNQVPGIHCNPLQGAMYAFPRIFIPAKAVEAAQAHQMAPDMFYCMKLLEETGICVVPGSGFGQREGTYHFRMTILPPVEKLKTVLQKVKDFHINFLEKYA
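Recombinant GPT2 (10ng/uL) with 250uM a-KG and 2mM L-alanine, 30 min at room temperature, in HEPES pH 7.5 buffer. Pyruvate detected by pyruvate oxidase/HRP/Amplex Red fluorescence after 30 min in the dark; AOA (50uM) as positive control.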
Hits are given with their value; i = inactive; ? = inconclusive; nt = no result given; [ ] = another dose, or the depositor's remark. Unless noted, calls follow the shape of the dose curve; as a rule, active = well fitted curve in the direction sought with a large enough effect; inconclusive = small, poorly fitted or top-dose-only effect, or another doubt; inactive = no such curve, though single readings can be large; an effect the other way counts as inactive or inconclusive.

SMILES	3T3 cytotox	FLuc inh	HEK cytotox	NPR1 antag	GPT2 inh
Cc1cccc(-c2noc([C@@H]3Cc4nc[nH]c4CN3C(=O)Nc3cccc(F)c3)n2)c1	35µM	63µM	71µM	?	i
COc1cccc(NC(=O)Cn2c(N3CCc4ccccc4C3)nc(C)cc2=O)c1	22µM	i	20µM	?	?
COc1ccc(-c2cc(N3CCCN(C(=O)c4ccc(Cl)cc4)CC3)n[nH]2)cc1	i	i	?	i	i
CCOC(=O)N1CCN(c2nccc(-c3ccccn3)n2)CC1	?	i	?	i	i
Cn1cc(-c2ccccc2Oc2ccccc2)c2nc(CO)cn2c1=O	?	i	i	i	i
O=C(c1ccc(C(F)(F)F)cc1)N1CCC2(C1)C(=NC1CCCCC1)NC(=O)N2c1cc(F)cc(F)c1 (configuration not stated)	25µM	nt	i	nt	i
C=CCOc1c(OC)ccc2c1CN(Cc1ccccc1)C(=O)CCN2CC(O)Cc1ccccc1 (configuration not stated)	?	nt	50µM	nt	nt
COc1ccc(C(=O)Nc2ccc(-c3noc([C@@H]4CCCN4Cc4ccncc4)n3)cn2)cc1	?	?	?	12.6µM	i
CC1(COc2ccccc2)COc2ccc(C(=O)NCc3cccs3)cc2N1 (configuration not stated)	?	i	112µM	i	i
CCCC(=O)N1Cc2ccccc2CC2(CCCN(C)C2)C1 (configuration not stated)	?	nt	89µM	nt	i
CN1CCN(CCCNC(=O)c2c(OCC3CC3)cc(=O)n3c2CCOCC3)CC1	i	i	i	i	i
COc1ccc(F)cc1-c1ccc(CN2CCC(N[S+](=O)([O-])c3cccc(C(F)(F)F)c3)C2)cc1 (configuration not stated)	13µM	nt	20µM	nt	nt
COc1ccccc1CN1CCCn2nc(C)c(-c3ccccc3[S+](C)(=O)[O-])c21	35µM	i	45µM	i	?
COc1ccc(-c2noc(Nc3ccc4c(c3)OCO4)n2)cc1	i	?	?	i	i
CN(CC(=O)N1CCC(CCOc2ccccc2F)C1)S(=O)(=O)c1ccc2c(c1)oc(=O)n2C (configuration not stated)	?	i	40µM	i	i
CCc1ccccc1NC(=O)Cn1c(N2CCOCC2)nc(COC)cc1=O	i	i	i	i	i
Cc1ccc(C2Cn3nnc(C(=O)N4CCC(C(=O)Nc5cccc(Cl)c5)CC4)c3CO2)cc1 (configuration not stated)	?	28µM	40µM	i	i
CNC(=O)c1ccc(CNc2nc(CCN)nc3sc(C)c(C)c23)o1	?	i	50µM	i	i
CNC(=O)[C@@H]1CN(C(=O)Cc2ccccc2Cl)C[C@H]1CO	i	i	i	i	i
COCC1CN(C)CC12CCN(C(=O)c1cc3ccccc3[nH]1)CC2 (configuration not stated)	i	?	89µM	i	i
COc1cccc(-c2cccc(C(=O)N3CCCC3C(=O)NCc3ccc(C(F)(F)F)cc3)c2)c1 (configuration not stated)	?	nt	?	nt	i
COc1cccc(-c2ccc(C(=O)N3CCC(NC(=O)c4ccccc4)CC3)cc2)c1	?	nt	45µM	nt	i
O=C(c1ccccc1F)N1CCC2(CCc3nn(Cc4ccccc4)c(=O)n3CC2)CC1	i	nt	?	nt	i
Cc1nccn1CC(=O)N1C[C@@H](COCC2CC2)[C@H](c2ccccn2)C1	i	i	i	i	i
CCC(=O)N1CCC(=O)N(CC)C2(CCOCC2)C1	i	i	i	i	i
SMILES	3T3 cytotox	FLuc inh	HEK cytotox	NPR1 antag	GPT2 inh
Cc1ncsc1C(=O)N1CCC2(CC1)OC(=O)N(Cc1cccnc1)C2(C)c1ccccc1 (configuration not stated)	22µM	i	i	i	i
COCCNc1ncnc2c1CN(c1ccccc1C)C(=O)CN2C	i	i	i	i	?
O=C(c1cc(F)ccc1F)N1CCCC(Cc2nncn2CC2CC2)C1 (configuration not stated)	i	i	i	i	i
Cc1cccc(C(=O)NCCc2noc(C3CC3)n2)c1	i	i	i	i	i
Cn1cc(-c2ccccc2Oc2ccccc2)c2nc(CN3CCOCC3)cn2c1=O	89µM	i	i	i	i
COc1ccc(-c2noc(-c3nc(-c4ccccn4)no3)n2)cc1	i	i	i	i	i
Cc1noc(C)c1-c1cc2c(cc(C)n2C)c(-c2cccnc2)n1	?	i	?	i	i
COc1ccc(-c2ccc3c(n2)CN(Cc2ccccc2)C(=O)CO3)cc1F	79µM	i	79µM	i	i
CC(C(=O)N1CCOCC1)N1C(=O)COc2ccc(C(=O)COc3ccc(Cl)cc3)cc21 (configuration not stated)	i	i	?	i	i
O=S1(=O)c2cccnc2OC(COc2ccccc2)CN1Cc1cccs1 (configuration not stated)	28.2µM	nt	?	nt	i
O=C(NCCn1ccn2nc(-c3ccc(F)cc3)cc2c1=O)c1ccc2[nH]ccc2c1	i	11µM	i	i	i
COc1ccc(CCNC(=O)c2noc(-c3ccccc3F)n2)cc1OC	?	i	32µM	?	i
O=C(c1ccc(C(F)(F)F)cc1)N1CCn2c(nn(-c3ccc(C(F)(F)F)cc3)c2=O)C1	?	nt	?	nt	i
Cc1cc(=O)n(CC(=O)Nc2ccc(C(C)C)cc2)c(N2CCN(c3ccccc3)CC2)n1	32µM	i	?	i	i
COc1cccc(-c2ccc(CN3CCCC(NC(=O)c4ccccn4)C3)cc2)c1 (configuration not stated)	?	nt	25µM	nt	i
CCC(=O)Nc1cc(-c2cccnc2)nn1-c1ccccc1	i	nt	i	nt	i
COC[C@@H]1CN(C(=O)c2ccc(OC)nc2)C[C@H]1c1nc(C)no1	i	i	i	i	i
Cc1cccc2nc(CNC(=O)c3cc(COc4ccc(F)cc4F)on3)cn12	32µM	i	?	i	i
COc1ccc(Nc2ccnc(N3CCCC(C(=O)NCc4cccs4)C3)n2)cc1 (configuration not stated)	35µM	nt	35µM	nt	?
Nc1nccc(N2CCCC(Cc3ccccc3F)(C(=O)O)C2)n1 (configuration not stated)	i	i	i	i	i[11.5 µM]
O=C(NC1CCN(c2nccc(Nc3ccccc3F)n2)CC1)c1ccccc1	?	nt	?	nt	i
COc1cccc(Nc2cnc3ccc(N4CCOCC4)nn23)c1	?	i	i	i	?
CC(=O)N1C[C@@H](C(=O)NCc2cccs2)[C@H](c2nc(C)no2)C1	i	i	i	?	i
CCOc1ccccc1C1NC(=O)N(CC(=O)Nc2cccc(Cl)c2)C2=C1C(=O)OC2 (configuration not stated)	?	i	35µM	i	i
Cc1c(-c2ccccc2F)[nH]c2ccc(CNS(=O)(=O)C3CC3)cc12	?	?	35.5µM	?	?
COc1cccc(-c2ccc(CN3CCCC3C(=O)NC3CCC3)cc2)c1 (configuration not stated)	?	nt	?	nt	i
CCN1C(=O)C2CC3(CCN(Cc4cnn(CC)c4C)CC3)CN2C1=O (configuration not stated)	i	i	i	i	i
